RORgamma inh: blocks mouse ROR gamma transcriptional activity | P51450 | Drosophila S2 Gal4-RORgamma UAS-luciferase reporter, 20 h | Potency, µM (highest dose often 53.6 µM), hits mostly inhibitors | actives 5.4% (n = 310,000); also: nearly all actives have a fitted effect of over 60% in size
Target sequence (P51450 whole entry, looked up, the tested form may be a part): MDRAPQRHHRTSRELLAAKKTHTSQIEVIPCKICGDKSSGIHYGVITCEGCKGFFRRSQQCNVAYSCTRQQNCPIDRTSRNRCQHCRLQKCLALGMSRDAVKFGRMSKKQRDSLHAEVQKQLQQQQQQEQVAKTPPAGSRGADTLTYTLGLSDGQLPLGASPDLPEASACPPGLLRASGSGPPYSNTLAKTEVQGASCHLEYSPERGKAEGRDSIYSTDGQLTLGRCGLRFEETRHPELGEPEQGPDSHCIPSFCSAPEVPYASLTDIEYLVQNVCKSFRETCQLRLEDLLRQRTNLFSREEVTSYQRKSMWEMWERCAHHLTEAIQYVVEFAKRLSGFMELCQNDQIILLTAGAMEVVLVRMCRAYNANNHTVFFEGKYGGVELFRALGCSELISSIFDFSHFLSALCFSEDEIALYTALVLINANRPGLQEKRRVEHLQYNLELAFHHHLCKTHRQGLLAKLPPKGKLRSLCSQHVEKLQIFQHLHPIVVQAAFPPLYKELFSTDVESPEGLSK
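Luciferase reporter read in Schneider cells carrying Gal4-RORγ (mouse) and UAS-Photinus luciferase; cells given compound 1 h before 700 uM copper sulfate induction, then incubated 20 h at ambient temperature.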
ELG1 repair inh: blocks ELG1-dependent DNA repair in HEK293T cells; Potency, µM (titrated, usually from 46.1 µM), actives largely listed as inhibitors; actives 2.3% (n = 330,000); HEK293T ELG1-luciferase reporter, luminescence, 16 h; DNA damage induced by 5-fluorouridine; also: nearly all actives have a fitted effect of over 55% in size
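HEK293T cells expressing luciferase-tagged ELG1 (2,000/well) received 5-Fluorouridine plus compound or DMSO for 16 hr at 37 °C. Luciferase was read by ONE-Glo luminescence after 30 min at room temperature.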
DT40 TDP1 no CPT: qHTS for Inhibitors of human tyrosyl-DNA phosphodiesterase 1 (TDP1): qHTS in cells in absence of CPT | DT40 Tdp1-/- hTDP1 cells, no CPT, ATP luminescence, 48 h | Potency, µM (highest dose often 46.2 µM), usual class: inhibitors | actives 15% (n = 420,000); also: nearly all actives have a fitted effect of over 55% in size
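Growth kinetics read by CellTiter-Glo luminescence after ≥48 hr at 37 °C. Cells: DT40 Tdp1-/- stably carrying human TDP1, 400 per well, compound exposure in the absence of CPT (DMSO vehicle).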
DT40 TDP1 CPT: DT40-hTDP1 cell growth loss with CPT; chicken DT40 Tdp1-/-;hTDP1 cells + 20 nM CPT, ATP luminescence, 48 h; AID 686979; actives 12% (n = 420,000); Potency, µM (doses to about 46.2 µM), most hits filed as inhibitors; also: nearly all actives have a fitted effect of over 55% in size
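Chicken DT40 Tdp1-/- cells stably complemented with human TDP1 were seeded at 400 cells/well in medium containing 20 nM camptothecin, exposed to pin-transferred compounds, and grown at 37 °C for at least 48 hr. Viability was read as ATP luminescence.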
12-LOX inh: inhibitors of human 12S-lipoxygenase ALOX12 | purified 12hLO, xylenol orange hydroperoxide absorbance | Potency, µM (doses to about 108 µM), most hits filed as inhibitors | P18054 | actives 1.1% (n = 580,000)
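Purified human 12hLO (150 nM final) in 25 mM Hepes, 0.01% Triton X-100, pH 7.0 was preincubated 15 min at room temperature with compound. Then 40 uM arachidonic acid was added, 30 min. Hydroperoxide was read by Fe-XO absorbance ratio 573/405 nm.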
VP16 counter: Gal4-VP16 reporter inhibition counter-screen | Drosophila S2 Gal4-VP16 UAS-luciferase, luminescence, 20 h | Potency, µM (top dose mostly 53.6 µM), actives largely listed as inhibitors | actives 3.5% (n = 310,000);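 also: Gal4-VP16 expression switched on by copper sulfate through the metallothionein promoter; nearly all actives have a fitted effect of over 50% in size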
Large screens that a line does not name were inactive. Most compounds without a hit are left out; they make up all but 15% or so of the library. Calls follow the shape of the dose curve; as a rule, active = well fitted curve in the direction sought with a large enough effect; inconclusive = small, poorly fitted or top-dose-only effect, or another doubt; inactive = no such curve, though single readings can be large; an effect the other way counts as inactive or inconclusive.

CCCn1nc(NC(=O)c2ccco2)c2cc3ccccc3nc21	ELG1 repair inh inconclusive, DT40 TDP1 no CPT 15µM, DT40 TDP1 CPT 23µM
O=C(NCc1ccccc1)O[C@H]1COCCN(c2nc3ccccc3o2)C1	none (no result: RORgamma inh, ELG1 repair inh, DT40 TDP1 no CPT, DT40 TDP1 CPT, VP16 counter)
CC1=C(C(=O)OCc2ccccc2)C(c2ccc(Br)cc2)NC(=O)N1CCCC(=O)O (configuration not stated)	RORgamma inh inconclusive, DT40 TDP1 no CPT inconclusive, DT40 TDP1 CPT inconclusive
CN(C)c1ccc(/C=C2\SC(=O)N(CCc3nnc(N)s3)C2=O)cc1	RORgamma inh 2.5µM, ELG1 repair inh inconclusive, DT40 TDP1 no CPT inconclusive, VP16 counter 4.5µM
COc1ccc(-n2c(CNc3ccc(C)cc3)nnc2SCc2ccccc2)cc1	ELG1 repair inh inconclusive, DT40 TDP1 no CPT 16.4µM, DT40 TDP1 CPT inconclusive, 12-LOX inh inconclusive
CC1CCCC(C)N1C(=O)CSc1nnc(COc2ccccc2)n1-c1ccccc1 (configuration not stated)	DT40 TDP1 no CPT 20.6µM, DT40 TDP1 CPT inconclusive
CN(C)c1ncnc2ccc(-c3cccc(C#N)c3)cc12	DT40 TDP1 no CPT inconclusive, DT40 TDP1 CPT 25.9µM (no result: ELG1 repair inh)
COc1ccc(NC(=O)CN2CCCN(S(=O)(=O)c3ccc(F)cc3)CC2)cc1	12-LOX inh inconclusive
CCNC(=O)CN1CCN(C(=O)C2CCN(c3nc4ccccc4o3)CC2)CC1	none (no result: RORgamma inh, ELG1 repair inh, DT40 TDP1 no CPT, DT40 TDP1 CPT, VP16 counter)
CC(c1ccccc1)N1CCn2c(nc3cc(NS(C)(=O)=O)ccc32)C1 (configuration not stated)	ELG1 repair inh inconclusive, DT40 TDP1 no CPT inconclusive
CC(=O)Nc1ccc(NC(=O)c2cccc3c2-c2ccccc2C3=O)cc1	RORgamma inh inconclusive, DT40 TDP1 no CPT 18µM, DT40 TDP1 CPT 21µM
COc1cccc(C(=O)CSc2nnc(COc3cccc4cccnc34)o2)c1	ELG1 repair inh inconclusive, DT40 TDP1 no CPT 4.1µM, DT40 TDP1 CPT 3.7µM, VP16 counter inconclusive
COc1ccc(S(=O)(=O)N2CCN(Cc3ccccc3OC)CC2)cc1	DT40 TDP1 no CPT inconclusive (no result: RORgamma inh, ELG1 repair inh, VP16 counter)
Nc1nc(=O)n(C2OC(CO)C(O)C2O)cc1F (configuration not stated)	DT40 TDP1 no CPT 0.0058µM, DT40 TDP1 CPT 0.033µM (no result: RORgamma inh, ELG1 repair inh, VP16 counter)
Cc1ccccc1OCC(=O)NC(=S)Nc1ccc(N2CCOCC2)c(Cl)c1	RORgamma inh inconclusive, VP16 counter inconclusive
Cc1ccc(S(=O)(=O)CCC(=O)c2ccc(O)cc2O)cc1	RORgamma inh 14µM, DT40 TDP1 no CPT 1.2µM, DT40 TDP1 CPT 1.8µM, 12-LOX inh inconclusive, VP16 counter inconclusive
Nc1nc(SCC(=O)Nc2cccc(S(=O)(=O)N3CCCCCC3)c2)n[nH]1	none
c1ccc(C(CNCc2ccncc2)N2CCCC2)cc1 (configuration not stated)	none (no result: RORgamma inh, ELG1 repair inh, DT40 TDP1 no CPT, DT40 TDP1 CPT, VP16 counter)
COc1ccccc1N1C(=O)CC(Sc2n[nH]c(-c3cccc(C)c3)n2)C1=O (configuration not stated)	RORgamma inh 2.8µM, DT40 TDP1 no CPT 2.1µM, DT40 TDP1 CPT 2.1µM, 12-LOX inh inconclusive, VP16 counter 5µM
CCc1c(C)nc(SCc2nc(-c3ccc(OC)cc3OC)oc2C)[nH]c1=O	none (no result: RORgamma inh, ELG1 repair inh, DT40 TDP1 no CPT, DT40 TDP1 CPT, VP16 counter)
Cc1noc2c(N3CC[S+](=O)([O-])CC3)cc(-c3cccs3)nc12	none (no result: RORgamma inh, ELG1 repair inh, DT40 TDP1 no CPT, DT40 TDP1 CPT, VP16 counter)
CC(Sc1nnc(COc2ccc3c(c2)CCCC3)n1C)C(=O)Nc1ccc2c(c1)OCO2 (configuration not stated)	none (no result: RORgamma inh, ELG1 repair inh, DT40 TDP1 no CPT, DT40 TDP1 CPT, VP16 counter)
O=C(NCc1nnc(SCc2ccccc2)n1-c1ccccc1)C12CC3CC(CC(C3)C1)C2	DT40 TDP1 no CPT 18.4µM, DT40 TDP1 CPT 14.6µM
O=S1(=O)CCC(S(=O)(=O)Nc2ccc(F)cc2)C1 (configuration not stated)	none (no result: RORgamma inh, ELG1 repair inh, DT40 TDP1 no CPT, DT40 TDP1 CPT, VP16 counter)
O=C(Nc1ccc2c(N3CCCC3)ncnc2c1)c1ccccc1Cl	none (no result: RORgamma inh, ELG1 repair inh, DT40 TDP1 no CPT, DT40 TDP1 CPT, VP16 counter)
O=C([C@@H]1C[C@H](Oc2cccnc2)CN1C(=O)Cn1c(=O)oc2ccccc21)N1CCCC1	none (no result: RORgamma inh, ELG1 repair inh, DT40 TDP1 no CPT, DT40 TDP1 CPT, VP16 counter)
CCOc1ccc(-c2nc(CN(CCO)Cc3csc(-c4ccc(OCC)c(OC)c4)n3)cs2)cc1OC	none (no result: RORgamma inh, ELG1 repair inh, DT40 TDP1 no CPT, DT40 TDP1 CPT, VP16 counter)
COc1cccc2sc(Nc3nnc(-c4ccc(F)cc4)o3)nc12	RORgamma inh 2.24µM, DT40 TDP1 no CPT 5.8µM, DT40 TDP1 CPT 5.8µM, VP16 counter 5.01µM
COCCNc1nc(Nc2ccc(F)cc2)c2sccc2n1	DT40 TDP1 no CPT 11.6µM, DT40 TDP1 CPT 18.4µM (no result: RORgamma inh, ELG1 repair inh, VP16 counter)
Cc1ccc(-c2nc3ccccc3o2)cc1NC(=S)NC(=O)c1cccs1	RORgamma inh 4µM, ELG1 repair inh inconclusive, DT40 TDP1 no CPT inconclusive, 12-LOX inh inconclusive, VP16 counter inconclusive
Cc1cccc2nc(Cn3c(=O)n(-c4ccccc4)c(=O)c4c5c(sc43)CCC5)cc(=O)n12	DT40 TDP1 no CPT inconclusive, DT40 TDP1 CPT inconclusive (no result: RORgamma inh, ELG1 repair inh, VP16 counter)
COc1ccc(CCNc2ccc(C(=O)O)cc2[N+](=O)[O-])cc1OC	none
CC(=O)NC12CC3CC4C5CC(CC41)CC2C5C3	none (no result: RORgamma inh, ELG1 repair inh, DT40 TDP1 no CPT, DT40 TDP1 CPT, VP16 counter)
Cn1c(C(=O)N2CCN(Cc3ccc4c(c3)OCO4)CC2)cc2c(=O)n(C)c3ccccc3c21	ELG1 repair inh inconclusive, DT40 TDP1 no CPT inconclusive, DT40 TDP1 CPT inconclusive, 12-LOX inh inconclusive
